We go through 42 sequences from article PMC11006913.

For test [1], the target named is NKX3-2 (Homo sapiens, UniProt P78367 192-278, P234S). Description: PBM; 200 nM protein, PBS. Particulars: dsDNA, one strand shown.
In test [2] the target is NKX3-2 (Homo sapiens, UniProt P78367 192-278). Description: PBM; 200 nM protein, PBS. Particulars: dsDNA, one strand shown.
Sequence of NKX3-2 (Homo sapiens, UniProt P78367 192-278) (P78367 192-278): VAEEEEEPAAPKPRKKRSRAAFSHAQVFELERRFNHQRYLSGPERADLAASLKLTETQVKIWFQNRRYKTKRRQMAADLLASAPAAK

Sequence of NKX3-2 (Homo sapiens, UniProt P78367 192-278, P234S) (P78367 192-278 P234S): as the sequence (P78367 192-278) above, with P43S counted along it

Turning to AGGCATGG, the binding signal with NKX3-2 [1] was 10.6 upbm affinity estimate (log intensity, higher = more binding, comparable within an allelic series); with NKX3-2 [2], 10.5 upbm affinity estimate (log intensity, higher = more binding, comparable within an allelic series).
For the sequence AAGTGCCA, the binding signal in the test with NKX3-2 [1] was 12.6 upbm affinity estimate (log intensity, higher = more binding, comparable within an allelic series); in the test with NKX3-2 [2], 12.8 upbm affinity estimate (log intensity, higher = more binding, comparable within an allelic series).
Regarding CCAGGCAA, the binding signal with NKX3-2 [1] is 10.7 upbm affinity estimate (log intensity, higher = more binding, comparable within an allelic series); in the test with NKX3-2 [2], 10.6 upbm affinity estimate (log intensity, higher = more binding, comparable within an allelic series).
On to TAAGAACA, for which the binding signal was 11.4 upbm affinity estimate (log intensity, higher = more binding, comparable within an allelic series) in the test with NKX3-2 [1] and 11.5 upbm affinity estimate (log intensity, higher = more binding, comparable within an allelic series) with NKX3-2 [2].
Consider ATGCCGAC, for which the binding signal with NKX3-2 [1] was 10.6 upbm affinity estimate (log intensity, higher = more binding, comparable within an allelic series); with NKX3-2 [2], 10.6 upbm affinity estimate (log intensity, higher = more binding, comparable within an allelic series).
As to CGGGTTAG, the binding signal in the test with NKX3-2 [1] is 10.5 upbm affinity estimate (log intensity, higher = more binding, comparable within an allelic series); with NKX3-2 [2] it was 10.5 upbm affinity estimate (log intensity, higher = more binding, comparable within an allelic series).
Take ACCACTTC: the binding signal with NKX3-2 [1] is 12.8 upbm affinity estimate (log intensity, higher = more binding, comparable within an allelic series); with NKX3-2 [2], 12.8 upbm affinity estimate (log intensity, higher = more binding, comparable within an allelic series).
CAAACCAG: the binding signal is 10.6 upbm affinity estimate (log intensity, higher = more binding, comparable within an allelic series) with NKX3-2 [1] and 10.7 upbm affinity estimate (log intensity, higher = more binding, comparable within an allelic series) with NKX3-2 [2].
Regarding ACCGCTGG, the binding signal is 10.5 upbm affinity estimate (log intensity, higher = more binding, comparable within an allelic series) with NKX3-2 [1] and 10.5 upbm affinity estimate (log intensity, higher = more binding, comparable within an allelic series) with NKX3-2 [2].
For the sequence CCGCCGAA, the binding signal is 10.4 upbm affinity estimate (log intensity, higher = more binding, comparable within an allelic series) with NKX3-2 [1] and 10.4 upbm affinity estimate (log intensity, higher = more binding, comparable within an allelic series) with NKX3-2 [2].
AACGCCGG: the binding signal with NKX3-2 [1] is 10.6 upbm affinity estimate (log intensity, higher = more binding, comparable within an allelic series); with NKX3-2 [2] it was 10.6 upbm affinity estimate (log intensity, higher = more binding, comparable within an allelic series).
Regarding GCCCGGCC, the binding signal in the test with NKX3-2 [1] was 10.3 upbm affinity estimate (log intensity, higher = more binding, comparable within an allelic series); in the test with NKX3-2 [2], 10.2 upbm affinity estimate (log intensity, higher = more binding, comparable within an allelic series).
In the case of CTCTAGAG, the binding signal with NKX3-2 [1] was 10.9 upbm affinity estimate (log intensity, higher = more binding, comparable within an allelic series); in the test with NKX3-2 [2] it was 10.9 upbm affinity estimate (log intensity, higher = more binding, comparable within an allelic series).
Take CGTTAACG: the binding signal is 10.4 upbm affinity estimate (log intensity, higher = more binding, comparable within an allelic series) in the test with NKX3-2 [1] and 10.5 upbm affinity estimate (log intensity, higher = more binding, comparable within an allelic series) in the test with NKX3-2 [2].
As to GACGGGAC, the binding signal in the test with NKX3-2 [1] is 10.5 upbm affinity estimate (log intensity, higher = more binding, comparable within an allelic series); with NKX3-2 [2], 10.5 upbm affinity estimate (log intensity, higher = more binding, comparable within an allelic series).
As for AGAAGAGG, the binding signal with NKX3-2 [1] was 11.6 upbm affinity estimate (log intensity, higher = more binding, comparable within an allelic series); with NKX3-2 [2] it was 11.7 upbm affinity estimate (log intensity, higher = more binding, comparable within an allelic series).
Take ACGGCGGG: the binding signal in the test with NKX3-2 [1] was 10.4 upbm affinity estimate (log intensity, higher = more binding, comparable within an allelic series); with NKX3-2 [2] it was 10.4 upbm affinity estimate (log intensity, higher = more binding, comparable within an allelic series).
On to CGAGTGCA, for which the binding signal with NKX3-2 [1] was 11.7 upbm affinity estimate (log intensity, higher = more binding, comparable within an allelic series); in the test with NKX3-2 [2] it was 11.8 upbm affinity estimate (log intensity, higher = more binding, comparable within an allelic series).
Take GAGTACAC: the binding signal in the test with NKX3-2 [1] is 12.1 upbm affinity estimate (log intensity, higher = more binding, comparable within an allelic series); with NKX3-2 [2], 12.2 upbm affinity estimate (log intensity, higher = more binding, comparable within an allelic series).
For the sequence CGGCTGGC, the binding signal was 10.4 upbm affinity estimate (log intensity, higher = more binding, comparable within an allelic series) with NKX3-2 [1] and 10.4 upbm affinity estimate (log intensity, higher = more binding, comparable within an allelic series) with NKX3-2 [2].
As to AGCCTGGA, the binding signal with NKX3-2 [1] was 10.6 upbm affinity estimate (log intensity, higher = more binding, comparable within an allelic series); in the test with NKX3-2 [2] it was 10.6 upbm affinity estimate (log intensity, higher = more binding, comparable within an allelic series).
As to ACGGTGTC, the binding signal with NKX3-2 [1] was 10.6 upbm affinity estimate (log intensity, higher = more binding, comparable within an allelic series); in the test with NKX3-2 [2], 10.6 upbm affinity estimate (log intensity, higher = more binding, comparable within an allelic series).
For the sequence AAGTGCCG, the binding signal was 12.5 upbm affinity estimate (log intensity, higher = more binding, comparable within an allelic series) with NKX3-2 [1] and 12.6 upbm affinity estimate (log intensity, higher = more binding, comparable within an allelic series) with NKX3-2 [2].
As for GGGCGGAA, the binding signal with NKX3-2 [1] was 10.7 upbm affinity estimate (log intensity, higher = more binding, comparable within an allelic series); in the test with NKX3-2 [2], 10.7 upbm affinity estimate (log intensity, higher = more binding, comparable within an allelic series).
Consider CGCCAGCC, for which the binding signal with NKX3-2 [1] was 10.7 upbm affinity estimate (log intensity, higher = more binding, comparable within an allelic series); in the test with NKX3-2 [2], 10.6 upbm affinity estimate (log intensity, higher = more binding, comparable within an allelic series).
Take GGTTGAAC: the binding signal with NKX3-2 [1] is 10.6 upbm affinity estimate (log intensity, higher = more binding, comparable within an allelic series); with NKX3-2 [2], 10.6 upbm affinity estimate (log intensity, higher = more binding, comparable within an allelic series).
Turning to GCCGTGCC, the binding signal with NKX3-2 [1] is 10.6 upbm affinity estimate (log intensity, higher = more binding, comparable within an allelic series); in the test with NKX3-2 [2] it was 10.6 upbm affinity estimate (log intensity, higher = more binding, comparable within an allelic series).
Consider ATATGAGG, for which the binding signal in the test with NKX3-2 [1] is 11.6 upbm affinity estimate (log intensity, higher = more binding, comparable within an allelic series); with NKX3-2 [2], 11.6 upbm affinity estimate (log intensity, higher = more binding, comparable within an allelic series).
Take AGTGGTCC: the binding signal with NKX3-2 [1] is 11.9 upbm affinity estimate (log intensity, higher = more binding, comparable within an allelic series); with NKX3-2 [2], 11.9 upbm affinity estimate (log intensity, higher = more binding, comparable within an allelic series).
Consider AGCCGCGC, for which the binding signal is 10.5 upbm affinity estimate (log intensity, higher = more binding, comparable within an allelic series) with NKX3-2 [1] and 10.5 upbm affinity estimate (log intensity, higher = more binding, comparable within an allelic series) with NKX3-2 [2].
Turning to GGCCTCAC, the binding signal is 10.5 upbm affinity estimate (log intensity, higher = more binding, comparable within an allelic series) in the test with NKX3-2 [1] and 10.6 upbm affinity estimate (log intensity, higher = more binding, comparable within an allelic series) with NKX3-2 [2].
On to ACGATCGA, for which the binding signal with NKX3-2 [1] was 10.7 upbm affinity estimate (log intensity, higher = more binding, comparable within an allelic series); in the test with NKX3-2 [2] it was 10.7 upbm affinity estimate (log intensity, higher = more binding, comparable within an allelic series).
Take CCTATGGC: the binding signal with NKX3-2 [1] is 10.6 upbm affinity estimate (log intensity, higher = more binding, comparable within an allelic series); in the test with NKX3-2 [2] it was 10.6 upbm affinity estimate (log intensity, higher = more binding, comparable within an allelic series).
In the case of CCCACGGG, the binding signal with NKX3-2 [1] is 10.3 upbm affinity estimate (log intensity, higher = more binding, comparable within an allelic series); with NKX3-2 [2], 10.3 upbm affinity estimate (log intensity, higher = more binding, comparable within an allelic series).
Turning to CCCACTTC, the binding signal with NKX3-2 [1] was 12.7 upbm affinity estimate (log intensity, higher = more binding, comparable within an allelic series); with NKX3-2 [2], 12.8 upbm affinity estimate (log intensity, higher = more binding, comparable within an allelic series).
With GAGAGTAC, the binding signal with NKX3-2 [1] was 12 upbm affinity estimate (log intensity, higher = more binding, comparable within an allelic series); with NKX3-2 [2] it was 12.1 upbm affinity estimate (log intensity, higher = more binding, comparable within an allelic series).
Consider AGTGGAGA, for which the binding signal with NKX3-2 [1] is 11.7 upbm affinity estimate (log intensity, higher = more binding, comparable within an allelic series); with NKX3-2 [2], 11.7 upbm affinity estimate (log intensity, higher = more binding, comparable within an allelic series).
Consider ACCTCTTG, for which the binding signal is 11.6 upbm affinity estimate (log intensity, higher = more binding, comparable within an allelic series) with NKX3-2 [1] and 11.7 upbm affinity estimate (log intensity, higher = more binding, comparable within an allelic series) with NKX3-2 [2].
In the case of GAGTGACA, the binding signal is 11.4 upbm affinity estimate (log intensity, higher = more binding, comparable within an allelic series) with NKX3-2 [1] and 11.5 upbm affinity estimate (log intensity, higher = more binding, comparable within an allelic series) with NKX3-2 [2].
Take GCCGAGCC: the binding signal with NKX3-2 [1] is 10.8 upbm affinity estimate (log intensity, higher = more binding, comparable within an allelic series); with NKX3-2 [2], 10.7 upbm affinity estimate (log intensity, higher = more binding, comparable within an allelic series).
ACTCTGAT: the binding signal is 11.5 upbm affinity estimate (log intensity, higher = more binding, comparable within an allelic series) in the test with NKX3-2 [1] and 11.6 upbm affinity estimate (log intensity, higher = more binding, comparable within an allelic series) in the test with NKX3-2 [2].
Consider ATCCCGCC, for which the binding signal with NKX3-2 [1] was 10.7 upbm affinity estimate (log intensity, higher = more binding, comparable within an allelic series); with NKX3-2 [2], 10.7 upbm affinity estimate (log intensity, higher = more binding, comparable within an allelic series).
